From PubChem BioAssay (NCI)
Compounds without any hit were thinned out: in the full panel of roughly 83,000, 20% have a hit.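 Results are percent growth after 48 hours of single-concentration exposure. 100 means growth as in untreated cells, lower positive values show inhibition; negative values down to -100 show cell death.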 Unmarked numbers belong to inactive results. Active and inactive are the calls of the source.

Each compound was assayed on TK-10 renal (assay: NCI-60 one-dose screen, 48 h (100 = growth as untreated, 0 = no growth, -100 = all killed)). Conditions: 10 µM unless noted.
Procedure: Growth inhibition of the TK-10 human tumor cell line is measured as a screen for anti-cancer activity. Cells are grown in 96 well plates and exposed to the test compound for 48 hours. Compounds are tested at a single concentration, which is 10^-5 M for most compounds. The reported endpoint is percent growth (GI% or GIPRCNT), where numbers from 0 - 100% represent growth inhibition, and numbers from -100% - 0 represent cell death. For example, a value of 40 represents 60% growth inhibition. A value of 0 means no net growth occurred over the course of the experiment. A value of -40 indicates 40% of cells at the beginning of the experiment died by the end of the experiment. A value of -100 means all cells are dead at the end of the experiment.
NCI-60 Human Tumor Cell Lines Screen was performed using the standard one-dose NCI protocol, which is described in more detail at https://dtp.cancer.gov/discovery_development/nci-60/default.htm.
Compounds with GIPRCNT values below 10 were considered active. Activity score was based on GIPRCNT using the following formula: […]
Score is 0 for GIPRCNT values of 100 or above, 50 for GIPRCNT values of 0, and 100 for GIPRCNT values of -100.

Structure (SMILES) | growth
C#C[C@]1(O)CC[C@H]2[C@@H]3CC=C4c5sc(-c6ccc([N+](=O)[O-])cc6)nc5CC[C@]4(C)[C@H]3CC[C@@]21C | 52%
CCOC(=O)c1ccc(Nc2nc(NN)nc(-c3ccc(OC)cc3)c2C#N)cc1 | 120%
CC(C)(C)OC(=O)/C=C/c1cccc2c1C(=O)NC(C)(c1cc3cc(Cl)ccc3oc1=O)N2 (stereo not given) | 66.2%
COc1ccc(/C=C2\C(=N)N=C(SCc3nc4ccccc4[nH]3)NC2=O)cc1 | 149%
Cc1cnc(C(=O)NNc2nc3cc(F)ccc3n3c(C(=O)N4CC5CC(C4)N5)ccc23)cn1 | 41.2%
NS(=O)(=O)c1ccc(CCNC(=O)CSc2ccc(-c3ccc(Br)cc3)nn2)cc1 | 72.2%
O=c1[nH]c2ccccc2cc1CSc1cccc(Nc2nccc(-c3ccc4ccccc4c3)n2)c1 | 79.9%
COc1ccc(NC(=O)Cn2c(/C=C/c3cccc([N+](=O)[O-])c3)nc3ccccc3c2=O)cc1 | 72.7%
Brc1ccc(N/N=C/c2c[nH]c3ccc(Br)cc23)nc1 | -16.8% (active)
Nc1nc(C(F)(F)F)cs1 | 98.1%
CSc1ccccc1NC(=O)c1ccc2nnn(/C(C#N)=C/c3ccccn3)c2c1 | -98.6% (active)
CSc1ccc(NC(=O)c2ccc3nn(/C(C#N)=C/c4ccccn4)nc3c2)cc1 | -94.7% (active)
O=c1[nH]c2ccc(Cl)cc2cc1CSc1nccc(-c2ccc(Cl)cc2)n1 | 88.2%
O=C(O)c1cccc(-c2ccc(/C=N/NC(=O)c3[nH]c4ccc(Br)cc4c3-c3ccccc3)o2)c1 | 117%
COc1c(F)ccc(C(=O)Nc2ccc3nc(NC(=O)C4CCCN(S(=O)(=O)c5ccc(Br)c(F)c5)C4)sc3c2)c1F (stereo not given) | 122%
COc1ccc(C(=O)/C=C/c2c(F)cccc2Cl)cc1S(N)(=O)=O | 27.4%
CC1=C(C(=O)OC(C)C)C(c2cccc(O)c2)NC(=S)N1 (stereo not given) | 104%
O=C(/C=C/c1cccc(OCc2ccc(F)cc2)c1)c1nc2ccccc2[nH]1 | 79%
CN(C)CCn1c2ccccc2c2nc3ccc([N+](=O)[O-])cc3nc21 | -1.22% (active)
C=C1CCC2C3(C)COC(c4ccc(F)cc4)OC3CCC2(C)C1CC(O)C1=CCOC1=O (stereo not given) | 96.6%

Structure (SMILES) | growth
CCN(CC)c1ccc(/C=N/Nc2nc(-c3ccc(Br)cc3)cs2)c(O)c1 | 96.5%
COc1cc(OC)cc(-c2cc3ccc(N(C)C)cc3c(=O)[nH]2)c1 | 79.1%
CCN1CCN(Cc2ccc(C(=O)Nc3cccc(C#Cc4cccc5[nH]nc(N)c45)c3)cc2C(F)(F)F)CC1 | -94.2% (active)
C(=C\c1cc(/C=C/c2ccccc2)c2ccccc2n1)/c1ccccc1 | 106%
N#Cc1c(-c2ccc(Br)cc2)nc2n[nH]c(-c3ccc(Br)cc3)c2c1-c1ccc(C(F)(F)F)cc1 | 70%
C#CCOc1cc(N(CC)CC)ccc1C(C(=O)NC(C)(C)C)N(C(=O)C1CCc2cc(F)ccc2O1)c1ccccc1Br (stereo not given) | 86.3%
O=C(COc1ccc(NC(=O)Nc2ccc(Cl)c(Cl)c2)cc1)N=Nc1c(O)[nH]c2ccccc12 | 30.5%
COc1cc2c(c(OC)c1OC)C(=O)CC(c1cccc(NC(=O)[C@@H](N)CC(C)C)c1)O2 (stereo not given in full) | 115%
CCN(CC)c1ccc(/C=N/Nc2nc(-c3ccc(C)cc3)cs2)c(O)c1 | 86.9%
N/C(=N\N=C\c1ccc([N+](=O)[O-])cc1)c1c(N)nc(=S)[nH]c1-c1ccc(Cl)cc1Cl | 142%
COc1ccc2c(c1)c(-c1cc3nc(-c4cn(C)c5ncccc45)cc(N)n3n1)cn2C | -27.8% (active)
C=CC(=O)Nc1ccc(C)c(Oc2ccc(Cl)cc2)c1 | 74%
c1ccc(-c2csc(Nc3cccc(Nc4nc(-c5ccccc5)cs4)c3)n2)cc1 | 68.6%
CSc1ccc(NC(=O)c2ccc3nnn(/C(C#N)=C/c4ccccn4)c3c2)cc1 | -98.5% (active)
C=C1CCC2C3(C)COC(c4cccc(F)c4)OC3CCC2(C)C1C/C=C1/C(=O)OCC1O (stereo not given) | -6.05% (active)
Cn1cc(-c2nnc(N)nc2-c2c[nH]c3ccccc23)c2cccnc21 | 91.5%
CC(=O)c1cccc(NC(=O)CCC(=O)NS(=O)(=O)c2ccc(C)cc2)c1 | 103%
C=C1CC[C@@H]2[C@]3(C)COC(c4cn(-c5ccccc5)nc4-c4cccc([N+](=O)[O-])c4)O[C@@H]3CC[C@@]2(C)[C@@H]1C/C=C1/C(=O)OC[C@H]1O (stereo not given in full) | 36.9%
COc1ccc2[nH]cc(-c3nc(N)nnc3-c3cn(C)c4ncccc34)c2c1 | 93.1%
COc1c(F)ccc(C(=O)Nc2ccc3nc(NC(=O)C4CCCN(S(=O)(=O)c5ccc(Cl)cc5)C4)sc3c2)c1F (stereo not given) | 103%
